ALDH1A1 inh – inhibitors of human aldehyde dehydrogenase 1A1 | P00352 | Purified ALDH1A1, NADH fluorescence, propionaldehyde substrate | Potency, µM (highest dose often 75.3 µM), for inactives: at the top dose activity, negative = inhibition, usual class: inhibitors | 220,000 tested, 7.3% active | AID 1030; active = well fitted inhibition curve with a large enough effect, not every such curve was filed as active; inconclusive = small, poorly fitted or top-dose-only effect, or another doubt; inactive = no such curve, though single readings can be large or run the other way;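 also: plate controls were no enzyme wells and a reference inhibitor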
Target sequence (P00352 whole entry, looked up): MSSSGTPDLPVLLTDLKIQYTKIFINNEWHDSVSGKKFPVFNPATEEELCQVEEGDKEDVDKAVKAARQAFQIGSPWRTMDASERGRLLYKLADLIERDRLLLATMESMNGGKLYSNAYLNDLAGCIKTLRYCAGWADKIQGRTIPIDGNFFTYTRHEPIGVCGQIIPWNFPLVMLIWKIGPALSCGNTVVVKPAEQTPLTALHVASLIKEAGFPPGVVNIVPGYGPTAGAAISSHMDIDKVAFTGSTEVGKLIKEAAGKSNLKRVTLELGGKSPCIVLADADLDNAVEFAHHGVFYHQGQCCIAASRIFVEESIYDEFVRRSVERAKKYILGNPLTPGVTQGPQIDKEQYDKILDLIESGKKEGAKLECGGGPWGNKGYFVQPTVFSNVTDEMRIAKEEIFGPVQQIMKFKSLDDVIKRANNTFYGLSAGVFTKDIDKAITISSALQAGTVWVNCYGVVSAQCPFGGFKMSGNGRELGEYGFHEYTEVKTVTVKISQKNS
RORg inh – inhibitors of mouse ROR gamma transcriptional activity; P51450; Drosophila S2 Gal4-RORgamma UAS-luciferase reporter, 20 h; Potency, µM (top dose mostly 53.6 µM), inactives show at the top dose activity change, negative = inhibition, actives largely listed as inhibitors; 310,000 tested, 5.4% active; also: nearly all actives have a fitted effect of over 60% in size
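Stable Schneider cell line, Gal4 DNA-binding domain fused to ROR gamma, UAS-luciferase. Cmpd 1 hr RT → CuSO4 700 uM final → 20 hr RT → luciferase reagent 10 min → luminescence.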
Sfp PPTase inh – inhibitors of Bacillus subtilis Sfp phosphopantetheinyl transferase; Q9F4F7; Biochemical Sfp PPTase activity, qHTS; Potency, µM, for inactives: largest response in the series, negative = inhibition, usual class: inhibitors; 310,000 tested, 3.5% active;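 also: the enzyme is Sfp with the accession as filed and its product quenches rhodamine fluorescence; 0% = enzyme reaction without inhibitor and -100% = no enzyme wells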
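Fluorescence-quenching assay with 15 nM Sfp, 5 uM rhodamine-CoA and 12.5 uM BHQ-2-labelled ybbR peptide in pH 7.6 Hepes/MgCl2 buffer. Enzyme was pre-incubated with compound for 15 min at room temperature. Rate was taken from the 30-min fluorescence change (525/598 nm).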
Gal4-VP16 FLuc – Gal4-VP16 reporter inhibition counter-screen. Drosophila S2 Gal4-VP16 UAS-luciferase, luminescence, 20 h. Potency, µM (highest dose often 53.6 µM), inactives show at the top dose activity, negative = inhibition, hits mostly inhibitors. 310,000 tested, 3.5% active;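 also: Gal4-VP16 expression switched on by copper sulfate through the metallothionein promoter; nearly all actives have a fitted effect of over 50% in size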
PLK1 PBD inh – inhibitors of human PLK1 polo-box domain binding; Potency, µM, without a hit: max response, negative = inhibition, usual class: inhibitors; AID 720504; 360,000 tested, 2.8% active; Plk1 PBD binding of FITC phosphopeptide, fluorescence polarization; also: series mostly up to about 57 µM; nearly all actives have a fitted effect of over 65% in size
An asterisk follows results filed as active; ! = not active in a repeat; [ ] = another dose, or the depositor's remark. This is a sample that favours compounds with a hit; in the whole collection about 12% have one here. Unless noted, calls follow the shape of the dose curve; as a rule, active = well fitted curve in the direction sought with a large enough effect; inconclusive = small, poorly fitted or top-dose-only effect, or another doubt; inactive = no such curve, though single readings can be large; an effect the other way counts as inactive or inconclusive. Unless noted, % is scaled to controls: 0 for no effect and ±100 for the full control effect; potency is read from the fitted curve at half-maximal effect.

Screening O=S(=O)(CCN1C=CC(C(F)(F)F)=NCC1)c1ccc(Cl)cc1Cl returned ALDH1A1 inh 13µM*, RORg inh 28%, Sfp PPTase inh 3%, Gal4-VP16 FLuc 5% and PLK1 PBD inh -9%.
For CC(=O)N1CC(C)Sc2ccc(S(=O)(=O)NC3CCCCC3C)cc21 (centres undefined) the results were RORg inh 23%, Sfp PPTase inh 12%, Gal4-VP16 FLuc -1% and PLK1 PBD inh 30µM*.
Cc1ccc(-c2nn3c(C)nnc3s2)cc1NC(=O)c1ccc(OC(C)C)cc1 was read as ALDH1A1 inh 13µM*, RORg inh 2%, Sfp PPTase inh inconclusive, Gal4-VP16 FLuc -18% and PLK1 PBD inh -10%.
For N#CC1=C(Nc2ccccc2Cl)SC(c2ccncc2)NC1=O (centres undefined) the results were PLK1 PBD inh 27µM*.
For CCOC(=O)N1CCN(/[N+]([O-])=N/Oc2ccc([N+](=O)[O-])cc2[N+](=O)[O-])CC1 the results were RORg inh 8.9µM*, Sfp PPTase inh -28% and Gal4-VP16 FLuc 7.1µM*!.
Screening COC(=O)c1c(N)[nH]c(C(=O)c2ccccc2)c1-c1ccccc1Br returned PLK1 PBD inh -10%.
For CCOc1ccc(N(C(=O)c2ccccc2Cl)C2=NC(C)(C)CS2)cc1 the results were ALDH1A1 inh inconclusive, RORg inh 3.2µM*, Sfp PPTase inh 17%, Gal4-VP16 FLuc -16% and PLK1 PBD inh -1%.
`COc1ccc(C(=O)Nc2ccc(NC(=O)c3cccs3)cn2)cc1` gave RORg inh 0.22µM*, Sfp PPTase inh -3%, Gal4-VP16 FLuc 9% and PLK1 PBD inh 0%.
`CCOC(=O)/C(=N/Nc1ccccc1)Sc1nnc(CCc2ccccc2)n1-c1ccccc1` gave ALDH1A1 inh 0%, RORg inh 4.5µM*, Sfp PPTase inh 11%, Gal4-VP16 FLuc 7.1µM* and PLK1 PBD inh -15%.
`CN(c1ccc([N+](=O)[O-])cc1)c1cc2c(c3c1ccn3C)C1CCC2C1` (centres undefined) gave PLK1 PBD inh -1%.
For CN(C)c1ncc2nc(-c3ccc(Cl)cc3)c(=O)n(C[C@H]3CCCO3)c2n1 the results were ALDH1A1 inh inconclusive, RORg inh -22%, Sfp PPTase inh 10% and Gal4-VP16 FLuc -9%.
CCC1=C(OC(=O)N(CC)CC)N2C(=O)OC(=NCCOC)[C@]2(Cc2ccccc2)[C@H]2C1=CC[C@H]1C(=O)N(CC(=O)OC)C(=O)[C@H]12 was read as ALDH1A1 inh 9%, RORg inh 12%, Sfp PPTase inh 26%, Gal4-VP16 FLuc 9% and PLK1 PBD inh -6%.
`CCN(C(=S)NC(=O)c1ccccc1Br)C1CCCCC1` gave ALDH1A1 inh -12%, RORg inh 1µM*, Sfp PPTase inh 3%, Gal4-VP16 FLuc 2.8µM* and PLK1 PBD inh 5%.
`COC(=O)NC(CC(C)=O)c1ccccc1` (centres undefined) gave ALDH1A1 inh 21%[13.5 µM], RORg inh -19%[10 µM], Sfp PPTase inh -7% and Gal4-VP16 FLuc 1%[10 µM].
O=C(CSc1nc2ccccc2s1)CSc1nc2ccccc2s1 was read as ALDH1A1 inh -5%, RORg inh -86%, Sfp PPTase inh inconclusive, Gal4-VP16 FLuc -16% and PLK1 PBD inh -6%.
`CC12C=CC(=O)C=C1[C@@H](F)CC1C2C(O)CC2(C)C1CC[C@]2(O)C(=O)CO` (some centres undefined) gave ALDH1A1 inh 1%, RORg inh 4%, Sfp PPTase inh 3% and Gal4-VP16 FLuc 4%.
Screening CCCc1nc2ccc(Br)cn2c1Cc1cccc(Cl)c1 returned PLK1 PBD inh -6%.
For O=C(O)CSc1cc(C(=O)c2cc(F)ccc2O)cn2c(=O)c3c(-c4ccccc4)csc3nc12 the results were ALDH1A1 inh 7.9µM*, RORg inh 35µM*, Sfp PPTase inh -20%, Gal4-VP16 FLuc -17% and PLK1 PBD inh inconclusive.
